Bioassay records as filed in PubChem.
The list is not random: actives were taken first. Their share in the collection is about 6.5%.
Lassa entry inh: qHTS for Inhibitors of binding or entry into cells for Lassa Virus; 300,000 compounds, 1.2% hits; Lassa virus pseudotype entry inhibition, cell reporter; AID 540256, 2011; Potency, µM (titrated, usually from 37.9 µM), without a hit: top-dose activity change, negative = inhibition, most hits filed as inhibitors; calls by dose curve; tested in HEK293 cells; note: potency is the fitted concentration of half-maximal effect; nearly all actives have a fitted effect of over 50% in size
Vaccinia mCherry: qHTS for Stage-Specific Inhibitors of Vaccinia Orthopoxvirus: mCherry Reporter Primary qHTS; Potency, µM (top dose mostly 36.5 µM), for inactives: at the highest dose activity change, negative = inhibition, hits mostly inhibitors; AID 720579, 2013; 310,000 compounds, 0.63% hits; Vaccinia virus mCherry reporter infection, fluorescence; calls by dose curve; tested in A549 cells; note: potency is the fitted concentration of half-maximal effect; nearly all actives have a fitted effect of over 35% in size
HCMV antiviral: qHTS Assay for inhibitors of the human cytomegalovirus (HCMV); HFF cells, HCMV-luciferase reporter, 72 h; stronger effect = lower value; activity change, negative = inhibition, % at 57.5 µM; 410,000 compounds, 4.5% hits; AID 1259415, 2018; in the data active = activity change below about -60%; inconclusive = no clear call, values can overlap the other calls; inactive = above about -39%
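Steps: HFFs plated, 16 h 37C; compounds added; HCMV-luciferase added to MOI 1 PFU/cell; 72 h 37C; OneGlo reagent, 5 min room temperature; luminescence read, normalized to controls.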
MARV entry inh: qHTS for inhibitors of binding or entry into cells for Marburg Virus; Marburg virus pseudotyped entry inhibition, cell reporter; Potency, µM (titrated, usually from 37.8 µM), for the others: at the top dose activity change, negative = inhibition, most hits filed as inhibitors; 300,000 compounds, 1.8% hits; calls by dose curve; tested in HEK293 cells; note: potency is the fitted concentration of half-maximal effect
FMDV antiviral: High Throughput Screening for Foot and Mouth Disease Virus Antivirals; FMDV antiviral cell-based qHTS; Potency, µM (doses to about 57.9 µM), without a hit: top-dose activity change, negative = inhibition, hits mostly inhibitors; 410,000 compounds, 1.2% hits; AID 1159524, 2015; calls by dose curve; tested in HEK293T cells; note: read-out not given here; potency is the fitted concentration of half-maximal effect; nearly all actives have a fitted effect of over 45% in size
Vaccinia Venus: qHTS for Stage-Specific Inhibitors of Vaccinia Orthopoxvirus: Venus Reporter Primary qHTS | 330,000 compounds, 0.46% hits | Potency, µM (top dose mostly 36.5 µM), for the others: at the highest dose activity change, negative = inhibition, actives largely listed as inhibitors | Vaccinia virus Venus reporter expression, fluorescence; calls by dose curve; tested in A549 cells; note: potency is the fitted concentration of half-maximal effect; nearly all actives have a fitted effect of over 30% in size
* = called active by the depositor; i = inactive; ? = inconclusive; . = no result shown; [ ] = dose if it differs, or a comment. % is set by controls: 0 for no effect and ±100 for the full control effect.

SMILES	Lassa entry inh	Vaccinia mCherry	HCMV antiviral	MARV entry inh	FMDV antiviral	Vaccinia Venus
COc1cccc(C(C)(O)c2nc(-c3ccc(OC)nc3)cs2)c1 (stereo not given)	.	i	-62*	.	?	-13%
CC1CCN(c2nnc(N3CCC(C)CC3)c3ccccc23)CC1	.	-14%	7	.	-28%	-8%
Cc1occc1C(=O)N/N=C/c1cccnc1	?	-7%	0	-1%	0%	-2%
CC1(C(=O)O)NCCc2cc(O)c(O)cc21 (stereo not given)	.	-12%	.	.	-13%	-9%
CC(C=NN=C1C(=O)Nc2ccccc21)=Cc1ccccc1	.	.	12	.	.	.
CCC(=O)N1c2ccc(S(=O)(=O)CCC(=O)Nc3ccc(Br)c(C)c3)cc2CC1C (stereo not given)	-19%[46.1 µM]	?	-72*	3%[46.1 µM]	0%	-27%
CC(C)(C)C(=O)NC(=S)Nc1cc(C(=O)O)ccc1Cl	14%	-13%	-61*	?	5%	-3%
NCC(c1ccccc1)(c1ccccc1)c1ccccc1	1%	-22%	1	7.9µM*	-25%	-26%
O=C(NCCCN1CCN(Cc2ccccc2)CC1)C1CCN(c2nnc(-n3cccc3)s2)CC1	-22%	.	?	?	?	-25%
CCCCCn1c(=O)[nH]c2cc(C(=O)N3CCN(Cc4ccc5c(c4)OCO5)CC3)ccc2c1=O	?	-15%	-76*	?	?	?
Cc1ccc(OCCCCn2cnc3ccccc32)cc1	-1%[46.1 µM]	-2%	10	-7%[46.1 µM]	-10%	-21%
COc1ccc(C(=O)NC2CCCCC2)cc1S(=O)(=O)N1CCOCC1	-4%[46.1 µM]	-4%	30	5%[46.1 µM]	5%	-5%
Cc1[nH]c2ccccc2c1/C=N/NC(N)=S	-9%[46.1 µM]	?	-17	?	-18%	?
Cc1ccccc1NS(=O)(=O)c1cc(C(=O)NCCSC2CCCCC2)ccc1C	8.2µM*	-17%	?	?	.	-13%
CN(C)c1ccc(C=c2c3ccccc3n3c2c2c([n+]3C)CCCC2)cc1	7.9µM*	3.2µM*	-99*	4.5µM*	6.3µM*	6.3µM*
CO/N=C(/COc1ccc(F)cc1)c1ccc(OC)cc1	-21%	-15%	-103*	?	9%	1%
COc1ccc(-c2nc3c(C)cc(Br)cn3c2Cc2ccccc2C(F)(F)F)cc1OC	.	.	-17	.	.	.
Cc1ccnc(NC(=S)NC(=O)/C=C/c2ccccc2)c1	21%	-14%	22	4%	.	-3%
CCOC(=O)c1c(NC(C)=O)c2c3c(sc2n1Cc1cc(C)ccc1C)CCCC3	.	3%	7	-18%[46.1 µM]	-17%	-5%
Cc1ccc(SCCC(=O)N/N=C/c2ccccc2O)cc1	?	-26%	-85*	?	4%	1%
O=[N+]([O-])c1ccc(Sc2nc3ccccc3[nH]2)c(Cl)c1	.	.	16	.	.	.
COc1ccccc1N1CCN(c2nc(CNC(=O)c3cc(C)oc3C)nc3ccccc23)CC1	.	-13%	.	.	-23%	-5%
CN1/C(=C\C(=O)c2cccnc2)C(C)(C)c2ccccc21	0%	-4%	-2	7%	18%	-17%
CCOc1cc(C=C2C(=O)NC(=O)NC2=O)ccc1OCC(=O)N1CCOCC1	2%	-14%	-27	-6%	-11%	-8%
CCC(Cc1ccccc1)NC(=O)Cn1ncc2c3ccccc3n(Cc3ccccc3)c2c1=O (stereo not given)	?	?	-99*	2%[46.1 µM]	0%	-16%
SMILES	Lassa entry inh	Vaccinia mCherry	HCMV antiviral	MARV entry inh	FMDV antiviral	Vaccinia Venus
N[C@@H](Cc1ccc(O)cc1)C(=O)NO	.	i	.	.	.	-7%
O=C(N/N=C/c1cccc([N+](=O)[O-])c1)c1cc(-c2ccc3c4c(cccc24)CC3)n[nH]1	.	.	?	.	-28%	.
COCCCNC(=O)c1cnn(-c2ccc(F)cc2F)c1C1CCNCC1	?	0%	-4	.	4%	-5%
CCN1CCN(Cc2c(O)ccc3c(C)c(-c4ccc(OC)cc4)c(=O)oc23)CC1	0%[46.1 µM]	-9%	3	.	-16%	-12%
Cc1ccc(C)c(N2CCN(C(=O)c3cc4sccc4n3C)CC2)c1	?	.	-30	18µM*	?	.
CCOc1ccc(NS(=O)(=O)c2cccc(C(=O)N3CCN(C/C=C/c4ccccc4)CC3)c2)cc1	?	i	?	?	28µM*	?
